Data as given in PubChem BioAssay (EPA / NIEHS).
Results filed as inconclusive are left out. The source made the active and inactive calls. Rule for the calls, unless noted: active = hit-call score of the fitted dose curve at least 0.9, where 1 is the maximum; inactive = score below 0.9.

Legend:
[1] = CCTE_Mundy_HCI_Cortical_NOG_NeuriteCount: CCTE's Neurite Outgrowth Assay in rat cortical cells for Neurite Count, Mundy Lab (AID 2284212);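 note: cells fixed about two days after chemical exposure began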
Outline: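 Neurite number per cell from high-content imaging of betaIII-tubulin immunostaining, with Hoechst nuclear counterstain.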

[2] = CCTE_Mundy_HCI_Cortical_NOG_NeuriteLength: CCTE's Neurite Outgrowth Assay in rat cortical cells for Neurite Length, Mundy Lab (AID 2284213)
Outline: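 Neurite length was read by high-content imaging of βIII-tubulin-labelled neurites in rat primary cortical cultures. Activity was fitted relative to DMSO.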

[3] = CCTE_Mundy_HCI_Cortical_Synap_Neur_Matur_NeuriteLength: CCTE's Synaptogenesis and Neurite Maturation Assay in rat cortical cells for Neurite Length, Mundy Lab (AID 2284214)
Outline: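 Rat primary cortical cultures, AraC added DIV 5, dosed DIV 7 through DIV 12 […]. Fixed, MAP2/synaptophysin immunostained with Hoechst; neurite length by high-content imaging, fitted in positive direction versus DMSO.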

[4] = CCTE_Mundy_HCI_Cortical_Synap_Neur_Matur_NeuriteSpotCountPerNeuron: CCTE's Synaptogenesis and Neurite Maturation Assay in rat cortical cells for Neurite Spot Count per Neuron Count, Mundy Lab (AID 2284215)
Outline: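 Developing rat cortical neurons, with glia suppressed by AraC, are exposed to chemicals from DIV 7 to DIV 12. Automated fluorescence imaging of MAP2-labelled neurites and synaptophysin puncta yields a count per neuron, normalised against DMSO wells.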

[5] = CCTE_Mundy_HCI_Cortical_Synap_Neur_Matur_SynapseCount: CCTE's Synaptogenesis and Neurite Maturation Assay in rat cortical cells for Synapse Count, Mundy Lab (AID 2284218)
Outline: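 Rat primary cortical cultures, AraC at DIV 5, chemical dosing DIV 7 to DIV 12 (288.33 h). Fixed cells stained for MAP2, synaptophysin and Hoechst; synapses per neuron counted by high-content imaging, loss of signal versus DMSO.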

[6] = CCTE_Mundy_HCI_Cortical_Synap_Neur_Matur_CellBodySpotCount: CCTE's Synaptogenesis and Neurite Maturation Assay in rat cortical cells for Cell Body Spot Count, Mundy Lab (AID 2284223)
Outline: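 Chemicals were applied to AraC-treated rat primary cortical cells at DIV 7 and measured at DIV 12. Fixed cells were labelled for MAP2, synaptophysin and nuclei, and high-content imaging gave cell body synaptophysin spot counts per neuron relative to DMSO.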

[7] = UKN2_HCS_IMR90_cell_viability: Viability Assessment in the University of Konstanz (UKN) Leist Lab Neural Crest Cell Migration Assay in human induced IMR90 Pluripotent Stem Cells (UKN2) (AID 2284233);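 note: viability of neural crest cells differentiated from IMR90 iPSC measured by calcein-AM fluorescence imaging; cells exposed to compound for 24 h after a 24 h migration phase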
Outline: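 Human IMR90-derived neural crest cells were allowed to migrate for 24 h into a cell-free zone, then exposed to test chemicals for 24 h. Calcein-AM and Hoechst staining with high-content imaging gave viability, analysed against DMSO baseline.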

[8] = CCTE_Mundy_HCI_Cortical_NOG_NeuronCount: CCTE's Neurite Outgrowth Assay in rat cortical cells for Neuron Count, Mundy Lab (AID 2284236; active = hit-call score of the fitted dose curve at least 0.9, where 1 is the maximum;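 note: neurons counted by imaging betaIII-tubulin and Hoechst stained cortical cells; cells exposed to compound for about 48 hours before fixation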)
Outline: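 Read-out: neuron number by high-content imaging of betaIII-tubulin (Alexa Fluor-488) and Hoechst-labelled rat primary cortical cells.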

[9] = CCTE_Mundy_HCI_Cortical_NOG_BPCount: CCTE's Neurite Outgrowth Assay in rat cortical cells for Branch Point Count, Mundy Lab (AID 2284237)
Outline: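 Measured 50.33 h after dosing, this morphology endpoint uses rat primary cortical cultures labelled for betaIII-tubulin. Branch points are quantified by high-content imaging, with DMSO as negative control and baseline.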

[10] = CCTE_Mundy_HCI_hNP1_Casp3_7: CCTE's Caspase-Glo 3/7 Assay in human neuroprogenitor cells for Apoptosis, Mundy Lab (AID 2284240)
Outline: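 Apoptosis is scored by activated caspase-3/7 luminescence in WA09-derived neural progenitor cells, measured 26.5 h after chemical dosing. Values represent gain of signal relative to DMSO vehicle.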

[11] = CCTE_Mundy_HCI_Cortical_Synap_Neur_Matur_NeuronCount: CCTE's Synaptogenesis and Neurite Maturation Assay in rat cortical cells for Neuron Count, Mundy Lab (AID 2284242; active = hit-call score of the fitted dose curve at least 0.9, where 1 is the maximum)
Outline: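 Rat primary cortical cells, AraC added at DIV 5, dosed with media change from DIV 7 to DIV 12. Fixed, Hoechst-stained and immunolabelled for MAP2 and synaptophysin; neuron number counted by high-content imaging, loss fitted versus DMSO.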

[12] = IUF_NPC2c_oligodendrocyte_migration_120hr: Leibniz Research Institute for Environmental Medicine (IUF) 120-hour Neural Progenitor Cell Migration Assay for Oligodendrocyte Migration (NPC2c) (AID 2284297);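 note: O4-positive oligodendrocyte migration distance divided by radial glia migration distance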
Outline: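 Using fetal brain neural progenitor spheres differentiating in N2 medium at 37C, compounds were present for 120 h. Oligodendrocyte migration distance, normalized to radial glia migration, was measured from imaged O4 staining.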

[13] = IUF_NPC2a_radial_glia_migration_120hr: Leibniz Research Institute for Environmental Medicine (IUF) 120-hour Neural Progenitor Cell Migration Assay for Radial Glia Migration (NPC2a) (AID 2284298)
Outline: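 Exposure of 0.3 mm primary hNPC spheres runs day 0 to 120 h with a half-volume medium change at day 3. Fixed cells get Hoechst staining; high-content analysis of nuclear positions yields radial glia migration distance per well, compared against DMSO controls.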

[14] = IUF_NPC2b_neuronal_migration_120hr: Leibniz Research Institute for Environmental Medicine (IUF) 120-hour Neural Progenitor Cell Migration Assay for Neuron Migration (NPC2b) (AID 2284300)
Outline: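 Fetal human NPC spheres migrate on PDL/laminin during 120 h compound treatment; neuronal migration distance, glia-normalized, scored versus DMSO control.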

[15] = IUF_NPC3_neuronal_differentiation_120hr: Leibniz Research Institute for Environmental Medicine (IUF) 120-hour Neuronal Differentiation Assay (NPC3) (AID 2284301)
Outline: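 Single 0.3 mm neurospheres from human fetal cortex were plated in differentiation medium containing test compound. Medium was half-replaced on day 3. After 120 h cells were fixed, immunostained and imaged, and neuronal fraction was scored against DMSO control.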

[16] = IUF_NPC4_neurite_length_120hr: Leibniz Research Institute for Environmental Medicine (IUF) 120-hour Neuronal Morphology Assay for Neurite Length (NPC4) (AID 2284302)
Outline: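 Read-out is mean neurite length in µm of TUBB3-positive neurons, skeletonized from high-content fluorescence images after 120 h. Single 0.3 mm primary human neural progenitor spheres differentiated on poly-D-lysine/laminin under continuous compound exposure; DMSO was baseline.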

[17] = IUF_NPC5_oligodendrocyte_differentiation_120hr: Leibniz Research Institute for Environmental Medicine (IUF) 120-hour Oligodendrocyte Differentiation Assay (NPC5) (AID 2284304; active = hit-call score of the fitted dose curve at least 0.9, where 1 is the maximum;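 note: primary human fetal neural progenitor spheres plated to migrate and differentiate; share of O4-positive cells among Hoechst nuclei found by CNN image analysis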)
Outline: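 After plating on poly-D-lysine/laminin, fetal-derived hNPC spheres differentiated for 120 h at 37C in compound-containing N2 medium, refreshed by half on day 3. O4 immunostaining over Hoechst nuclei in the migration zone gave oligodendrocyte percentage relative to DMSO.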

[18] = IUF_NPC2-5_cytotoxicity_72hr: Cytotoxicity Assessment at 72 hours in the Leibniz Research Institute for Environmental Medicine (IUF) Neural Progenitor Cell Migration and Differentiation Assay for Cytotoxicity (NPC2-5) (AID 2284306; active = hit-call score of the fitted dose curve at least 0.9, where 1 is the maximum;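 note: LDH release into supernatant measured by resorufin fluorescence marking membrane damage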)
Outline: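 Membrane integrity loss was scored from fluorescence (RFU) of resorufin generated by LDH in culture supernatant, 72 h after dosing. Differentiating human progenitor spheres received seven serial compound concentrations alongside a solvent control.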

[19] = IUF_NPC2-5_cytotoxicity_120hr: Cytotoxicity Assessment at 120 hours in the Leibniz Research Institute for Environmental Medicine (IUF) Neural Progenitor Cell Migration and Differentiation Assay (NPC2-5) (AID 2284307; active = hit-call score of the fitted dose curve at least 0.9, where 1 is the maximum)
Outline: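 Membrane-integrity loss is quantified by LDH in supernatant after five days of exposure of migrating, differentiating human fetal NPC spheres; seven serially diluted concentrations are tested with DMSO kept at or below 0.1%.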

[20] = IUF_NPC2-5_cell_number_120hr: Cell Number Assessment at 120 hours in the Leibniz Research Institute for Environmental Medicine (IUF) Neural Progenitor Cell Migration and Differentiation Assay (NPC2-5) (AID 2284308);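 note: count of Hoechst-stained nuclei in migration zone around plated human neural progenitor spheres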
Outline: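 Seven-point serial dilutions plus solvent control were applied to plated 0.3 mm hNPC spheres at differentiation start, with medium half-replaced at day 3. Nuclei positive for Hoechst in the migration zone were enumerated at 120 h.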

[21] = IUF_NPC2-5_viability_120hr: Viability Assessment at 120 hours in the Leibniz Research Institute for Environmental Medicine (IUF) Neural Progenitor Cell Migration and Differentiation Assay (NPC2-5) (AID 2284312)
Outline: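 Alamar blue resorufin fluorescence read after 5 days of differentiation, with compound present from day 0 and replenished at day 3. Primary hNPC spheres on laminin-coated plates, 37C; seven concentrations plus solvent control, fitted against DMSO.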

[22] = CCTE_Mundy_HCI_iCellGluta_NOG_NeuronCount: CCTE's Neurite Outgrowth Assay in iCellGluta cells for Neuron Count, Mundy Lab (AID 2284340; active = hit-call score of the fitted dose curve at least 0.9, where 1 is the maximum;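 note: cells fixed about 48 h after compound addition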)
Outline: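 Neuron count read by automated high-content imaging of Hoechst 33342 and betaIII-tubulin/Alexa Fluor-488 labelling in human iPSC glutamatergic neurons. Activity fitted relative to DMSO.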

Measured: outcome

CCc1ccccc1
inactive: all assays above
